The values below come from PubChem BioAssay (Tox21).

Unmarked numbers belong to inactive results. Calls follow the shape of the full dose curve.
% is scaled to controls: 0 for no effect and ±100 for the full control effect.

The target in the assay is Acetylcholinesterase (Homo sapiens) (UniProt P22303). As to the kind of experiment: Acetylcholinesterase (AChE) small molecule antagonists: enzyme-based qHTS assay with human liver microsomes (AID 1347399). Also: nearly all actives have a fitted effect of over 60% in size. As to conditions: Potency: qHTS inhibition; outcome: qHTS inhibition; series mostly up to 115 µM; activity change, negative = inhibition: at the top concentration. Put shortly: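 Recombinant human AChE (50 mU/mL in the enzyme mix) and human liver microsomes (0.25 mg/mL final) were preincubated with compound and NADPH (0.25 mg/mL final) for 30 min at 37 C. Acetylthiocholine/DTNB was then added; thiocholine was read colorimetrically after 10 min at room temperature.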
Chain of Acetylcholinesterase (Homo sapiens) (P22303 whole entry, looked up): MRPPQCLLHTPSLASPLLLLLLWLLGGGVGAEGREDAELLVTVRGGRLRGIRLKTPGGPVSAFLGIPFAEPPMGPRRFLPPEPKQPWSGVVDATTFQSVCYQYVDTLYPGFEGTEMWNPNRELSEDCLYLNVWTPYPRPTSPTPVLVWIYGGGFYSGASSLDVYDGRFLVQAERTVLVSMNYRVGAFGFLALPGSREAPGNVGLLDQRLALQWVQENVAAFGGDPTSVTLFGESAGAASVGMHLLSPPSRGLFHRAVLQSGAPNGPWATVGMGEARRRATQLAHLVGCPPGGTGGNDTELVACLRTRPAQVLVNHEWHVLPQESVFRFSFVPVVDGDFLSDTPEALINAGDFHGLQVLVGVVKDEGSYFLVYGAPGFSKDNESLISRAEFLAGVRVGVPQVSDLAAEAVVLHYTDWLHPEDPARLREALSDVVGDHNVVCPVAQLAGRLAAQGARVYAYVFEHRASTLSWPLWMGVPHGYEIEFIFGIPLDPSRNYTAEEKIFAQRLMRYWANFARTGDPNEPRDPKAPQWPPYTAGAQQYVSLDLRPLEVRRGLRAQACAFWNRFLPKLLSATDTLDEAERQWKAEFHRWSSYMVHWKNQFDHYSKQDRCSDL
A general note: In qHTS, concentration-response curves come from the screen itself.
Take `O=C(/N=N/C(=O)OCc1ccccc1)OCc1ccccc1`: the “activity change, negative = inhibition” value is -0.621%.
Turning to `CCO[Si](C)(OCC)OCC`, the “activity change, negative = inhibition” value was 0.0702%.
As to `CN(C)CCN(C)CCO`, the “activity change, negative = inhibition” value is -0.148%.
In the case of `CCCC(=O)OCC`, the “activity change, negative = inhibition” value was -2.5%.
For `CC(=O)S[C@@H]1CC2=CC(=O)CC[C@]2(C)[C@H]2CC[C@@]3(C)[C@@H](CC[C@@]34CCC(=O)O4)[C@H]12`, the “activity change, negative = inhibition” value was 0.522%.
The same measure for `COC(C)=O`: -0.678%; for `COC(=O)C1=C(C)NC(C)=C(C(=O)OC(C)(C)CN(C)CCC(c2ccccc2)c2ccccc2)C1c1cccc([N+](=O)[O-])c1` (configuration not stated): 0.885% [at 53 µM].
In the case of `CCC(CC)CO`, the “activity change, negative = inhibition” value is -1.01%.
The same measure for `C[C@@H](O)[C@H]1C(=O)N2C(C(=O)O)=C([C@H]3CCCO3)S[C@H]12`: 0% [at 53 µM]; for `COC(OC)(C(=O)c1ccccc1)c1ccccc1`: 1.22%.
Take `CCCCCc1ccco1`: the “activity change, negative = inhibition” value was 0.119% [at 53 µM].
`OCCCO`: the “activity change, negative = inhibition” value is -4.62%.
Regarding `Nc1cc(C(=O)O)c(O)c(S(=O)(=O)O)c1`, the “activity change, negative = inhibition” value was 1.11%.
With `CCN(CC)CC` the figure was 1.52%.
Consider `O=C(Oc1cccc2cccnc12)c1ccccc1`, for which the “activity change, negative = inhibition” value was -3.25% [at 53 µM].
Consider `O=C(O)CNC(=O)CNC(=O)CNC(=O)CSC(=O)c1ccccc1`, for which the “activity change, negative = inhibition” value is -1.3% [at 53 µM].
The same measure for `O=C1CC[C@@H](C(=O)O)N1`: -0.0545% [at 53 µM].
Turning to `CC(=O)c1cnccn1`, the “activity change, negative = inhibition” value is -2%.
Regarding `C[C@@H](O)[C@H](N)C(=O)O`, the activity change, negative = inhibition is -2.85% [at 23.6 µM].
For `FC1(F)C(F)(F)C(F)(F)C2(F)C(F)(C1(F)F)C(F)(F)C(F)(F)C1(F)C(F)(F)C(F)(F)C(F)(F)C(F)(F)C12F` (configuration not stated), the “activity change, negative = inhibition” value is -0.153%.
Consider `C=C(C)C(=O)OCCOCCOC(=O)C(=C)C`, for which the “activity change, negative = inhibition” value is 0.0764%.
Consider `CNC(=O)c1cnn(-c2nc(N)c3ncn([C@@H]4O[C@H](CO)[C@@H](O)[C@H]4O)c3n2)c1`, for which the “activity change, negative = inhibition” value was 0.185% [at 53 µM].
